One may read the AC50 as the concentration at which the activity in the assay is half-maximal.

This is an account of results in PubChem BioAssay (EPA / NIEHS).

“And” between values parts separate entries of the source, which are not always exact repeats. Equal entries are not always repeated. Inconclusive results are not listed. The source holds several records for some structures; these can differ, active in one and inactive in another. The source made the active and inactive calls. Rule for the calls, unless noted: active = hit-call score of the fitted dose curve at least 0.9, where 1 is the maximum; inactive = score below 0.9.

The nature of assay [1]: CCTE_Mundy_HCI_Cortical_NOG_NeuriteCount: CCTE's Neurite Outgrowth Assay in rat cortical cells for Neurite Count, Mundy Lab (AID 2284212).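 Note: cells fixed about two days after chemical exposure began.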 The essentials:
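Neurite number per cell from high-content imaging of betaIII-tubulin immunostaining, with Hoechst nuclear counterstain.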

The nature of assay [2]: CCTE_Mundy_HCI_Cortical_NOG_NeuriteLength: CCTE's Neurite Outgrowth Assay in rat cortical cells for Neurite Length, Mundy Lab (AID 2284213).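 For AC50: neurites imaged about 48 to 50 h after chemical exposure began.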 The essentials:
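Neurite length was read by high-content imaging of βIII-tubulin-labelled neurites in rat primary cortical cultures. Activity was fitted relative to DMSO.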

A short description of assay [3]: CCTE_Mundy_HCI_Cortical_Synap_Neur_Matur_NeuriteLength: CCTE's Synaptogenesis and Neurite Maturation Assay in rat cortical cells for Neurite Length, Mundy Lab (AID 2284214). The essentials: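 Rat cortical neurons, AraC at DIV 5; compound + media change DIV 7, end DIV 12 (288.33 h). Fix, MAP2/synaptophysin/Hoechst immunostain, automated HCI of neurite length vs DMSO.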

Assay [4] in a line: CCTE_Mundy_HCI_Cortical_Synap_Neur_Matur_NeuriteSpotCountPerNeuron: CCTE's Synaptogenesis and Neurite Maturation Assay in rat cortical cells for Neurite Spot Count per Neuron Count, Mundy Lab (AID 2284215). The essentials: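 Rat primary cortical cultures given AraC at DIV 5, dosed from DIV 7 to DIV 12 with media change. Fixed, stained for MAP2, synaptophysin and Hoechst; neurite-associated synaptophysin puncta per neuron quantified by high-content imaging versus DMSO.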

Assay [5] can be described thus: CCTE_Mundy_HCI_Cortical_Synap_Neur_Matur_SynapseCount: CCTE's Synaptogenesis and Neurite Maturation Assay in rat cortical cells for Synapse Count, Mundy Lab (AID 2284218). The essentials: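 Primary rat cortical culture; AraC DIV 5 to arrest glia; compound + media change DIV 7; terminated DIV 12. PFA/Hoechst fix, anti-MAP2 + anti-synaptophysin immunostain; HCI synapse count/neuron; DMSO = baseline.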

Assay [6] is described as follows: CCTE_Mundy_HCI_Cortical_Synap_Neur_Matur_NeuriteCount: CCTE's Synaptogenesis and Neurite Maturation Assay in rat cortical cells for Neurite Count, Mundy Lab (AID 2284222).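 For outcome: exposure from day 7 to day 12 in vitro with readout at day 12.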 The essentials:
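Rat primary cortical cells; AraC added at DIV 5, chemicals dosed with media change at DIV 7 through DIV 12. MAP2/synaptophysin/Hoechst immunostaining, high-content imaging of neurite number; fitted relative to DMSO.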

Assay [7] is described as follows: CCTE_Mundy_HCI_Cortical_Synap_Neur_Matur_CellBodySpotCount: CCTE's Synaptogenesis and Neurite Maturation Assay in rat cortical cells for Cell Body Spot Count, Mundy Lab (AID 2284223). The essentials: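 Primary rat cortical cultures, AraC added at DIV 5; dosed DIV 7 through DIV 12 […]. Fixed, stained for MAP2 and synaptophysin with Hoechst; cell body-associated synaptophysin puncta per neuron counted by high-content imaging, loss vs DMSO.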

A short description of assay [8]: CCTE_Mundy_HCI_hNP1_Pro_ResponderAvgInten: CCTE's Proliferation Assay in human neuroprogenitor cells, Mundy Lab (AID 2284224; active = hit-call score of the fitted dose curve at least 0.9, where 1 is the maximum;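 note: human neural progenitor cells hNP1 derived from WA09 embryonic stem cells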). The essentials:
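Human neuroprogenitors (hNP1, WA09 lineage) receive test chemical after 40 to 44 hours of attachment. A four-hour BrdU pulse begins twenty hours later, followed by fixation and high content imaging; signal is referenced to DMSO controls.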

Assay [9] in a line: UKN4_HCS_LUHMES_cell_viability: Viability Assessment in the University of Konstanz (UKN) Leist Lab Neurite Outgrowth Assay in human LUHMES cells (UKN4) (AID 2284232). The essentials:
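Fluorescence intensity from high-content imaging of Hoechst H-33342/calcein-AM-stained cells served as the viability read-out. Human LUHMES precursors were differentiated 2 days, replated and treated 24 h; curves were fitted bidirectionally against DMSO.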

Assay [10] is described as follows: UKN2_HCS_IMR90_cell_viability: Viability Assessment in the University of Konstanz (UKN) Leist Lab Neural Crest Cell Migration Assay in human induced IMR90 Pluripotent Stem Cells (UKN2) (AID 2284233).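 Note: viability of neural crest cells differentiated from IMR90 iPSC measured by calcein-AM fluorescence imaging; cells exposed to compound for 24 h after a 24 h migration phase.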 The essentials: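 iPSC-derived (IMR90) neural crest cells seeded around silicone stoppers on PLO/laminin/fibronectin; after 24 h migration in N2-S with EGF/FGF, chemical added for 24 h. Calcein-AM/Hoechst stained 30 min, high-content imaged; bidirectional fit versus DMSO.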

Assay [11] is described as follows: BSK_BT_PBMCCytotoxicity: PBMC Cytotoxicity Assessment in the BioMAP Diversity Plus: BT Assay (AID 2284225).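 Note: PBMC viability measured by Alamar Blue dye reduction fluorescence.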 Conditions: primary human B cells with PBMC. The essentials: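 PBMC (75,000/well) pretreated with compound 1 h, then activated with SEB and TSST-1 (20 ng/mL each final), incubated 90 h; Alamar Blue added 6 h, fluorescence read at 546/580 nm. Fitted relative to DMSO.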

Read-out in assay [12]: Secreted IgG (sIgG), gene 3500
Kind of assay: BSK_BT_sIgG: BioMAP Diversity Plus: BT Assay for Secreted IgG (sIgG) Biomarker Activity (AID 2284226). Conditions: primary human B cells with PBMC. The essentials:
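Read-out: ELISA for secreted IgG after 24 h of chemical exposure in a B cell plus PBMC co-culture. Values reflect upward-direction fitting against DMSO negative controls.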

Read-out in assay [13]: Interleukin 6 (IL6), IL6 (gene 3569)
Kind of assay: BSK_BT_xIL6: BioMAP Diversity Plus: BT Assay for Interleukin 6 (IL6) Biomarker Activity (AID 2284228). Conditions: primary human B cells with PBMC. The essentials:
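Human B cell/PBMC co-culture; secreted IL-6 quantified by Luminex xMAP 24 h after chemical dosing, fitted relative to DMSO. Parallel PBMC viability by Alamar Blue after 1 h pretreatment, 20 ng/mL SEB and TSST-1, 90 h incubation.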

Read-out in assay [14]: Interleukin 17A (IL17A), IL17A (gene 3605)
Kind of assay: BSK_BT_xIL17A: BioMAP Diversity Plus: BT Assay for Interleukin 17A (IL17A) Biomarker Activity (AID 2284229). Conditions: primary human B cells with PBMC. The essentials: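 Co-culture of human B cells and PBMC, dosed for 24 h in 96-well format. Secreted IL-17A measured with Luminex xMAP; gain-direction fitting against DMSO as baseline.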

Read-out in assay [15]: Tumor necrosis factor (Homo sapiens) (UniProt P01375)
Briefly: BSK_BT_xTNFa: BioMAP Diversity Plus: BT Assay for Tumor necrosis factor alpha (TNF-alpha) Biomarker Activity (AID 2284230). Conditions: primary human B cells with PBMC. The essentials:
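B cells with PBMC in co-culture, dosed and sampled at 24 h; secreted TNF-alpha measured by Luminex xMAP bead assay. Activity fitted in the gain direction against DMSO as negative control and baseline.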

Read-out in assay [16]: Vascular cell adhesion molecule 1 (VCAM1), VCAM1 (gene 7412)
Briefly: BSK_MyoF_VCAM1: BioMAP Diversity Plus: MyoF Assay for Vascular cell adhesion molecule 1 (VCAM1) Biomarker Activity (AID 2284231). The following applies: primary human lung fibroblasts. The essentials: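 Primary human lung fibroblasts (BioMAP MyoF system) dosed with chemical, VCAM-1 measured by ELISA 24 hours later. Fitted in the positive direction against DMSO; parallel SRB staining assessed cytotoxicity.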

The nature of assay [17]: TAMU_PeakParms_SingleDonor1434_Chronotropy: Texas A&M University (TAMU) 1.5-hr Human Induced Pluripotent Stem Cell (iPSC)-derived Cardiomyocytes Calcium (Ca+2) Flux Assay for Cardiotoxicity: Chronotropy (changes in peak frequency) (AID 2284217). Conditions: actives raise or lower the signal. The essentials:
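iPSC-derived cardiomyocytes (single donor 1434) dosed at 0.2, 1, 10 and 100 uM in 0.5% DMSO for 1.5 h at 37C; Ca2+ dye fluorescence gave average beat frequency. Zero-beat points removed; bidirectional fit versus DMSO, POD as EC05.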

Assay [18] is described as follows: CCTE_Mundy_HCI_hN2_NOG_NeuriteCount: CCTE's Neurite Outgrowth Assay in human hN2 cells for Neurite Count, Mundy Lab (AID 2284219; active = hit-call score of the fitted dose curve at least 0.9, where 1 is the maximum). The essentials: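 In this morphology assay, hNP1-derived neurons received test chemical 2 h post-plating and were fixed two days later in warm paraformaldehyde/sucrose containing Hoechst 33342. Neurites, labelled by rabbit anti-βIII-tubulin (1:800) and Alexa Fluor-488 (1:500), were counted automatically.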

The nature of assay [19]: CCTE_Mundy_HCI_hN2_NOG_NeuriteLength: CCTE's Neurite Outgrowth Assay in human hN2 cells for Neurite Length, Mundy Lab (AID 2284220; active = hit-call score of the fitted dose curve at least 0.9, where 1 is the maximum). The essentials: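 Using βIII-tubulin immunofluorescence and Hoechst nuclear counterstain, this component quantifies neurite length in hNP1-derived neurons.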
The nature of assay [20]: CCTE_Mundy_HCI_hN2_NOG_NeuronCount: CCTE's Neurite Outgrowth Assay in human hN2 cells for Neuron Count, Mundy Lab (AID 2284221; active = hit-call score of the fitted dose curve at least 0.9, where 1 is the maximum). The essentials: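 Read-out is the number of betaIII-tubulin-positive neurons imaged by automated high-content analysis, with DMSO as negative control.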

Sequence of Tumor necrosis factor (Homo sapiens) (P01375 whole entry, looked up): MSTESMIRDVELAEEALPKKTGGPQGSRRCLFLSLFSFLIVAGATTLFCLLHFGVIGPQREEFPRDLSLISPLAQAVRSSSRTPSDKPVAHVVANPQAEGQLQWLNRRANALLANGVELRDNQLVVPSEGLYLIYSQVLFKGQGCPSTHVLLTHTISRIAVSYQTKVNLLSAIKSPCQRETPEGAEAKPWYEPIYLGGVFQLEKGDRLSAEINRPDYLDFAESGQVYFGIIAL

In the case of `Nc1ccn([C@@H]2O[C@H](CO)[C@@H](O)[C@@H]2O)c(=O)n1`, the half-maximal activity concentration (AC50) in assay [1] is 9.69 µM (active) and 4.75 µM (active); in [2], 9.08 µM (active) and 3.77 µM (active); in [3], 11900 nM (active); in [4], 12400 nM (active); in [5], 12400 nM (active); in assay [6] it was 12.6 µM (active) and 15 µM (active). For the same molecule, the AC50 was 11700 nM (active) in assay [7]; 9.56 nM (active) and 3.83 nM (active) in assay [8]. In addition, the molecule was called inactive in [3], in [4], in assay [5], in [7], in assay [9] and in [10].

In the case of `OCCC(F)(F)C(F)(F)C(F)(F)C(F)(F)F`, the result in assay [11], in assay [12], in assay [13], in [14], in assay [15] and in assay [16] was inactive.

Turning to `CCCC(CCC)C(=O)O`, the result in assay [1], in assay [2], in [3], in [4], in [17] and in assay [5] was inactive. The molecule was classed as inactive in assay [18], in assay [19], in [20], in assay [6], in assay [7] and in assay [9]. In addition, the call in [10] was inactive.

As to `c1ccc2cc3ccccc3cc2c1`, the result in [1], in assay [2], in assay [3], in [4], in [5] and in [6] was inactive. Besides, the outcome in assay [7] was inactive. In addition, the AC50 in assay [17] was 20200 nM (active).

Consider `FC(F)(F)COC(OCC(F)(F)F)OCC(F)(F)F`, for which the outcome in assay [11], in assay [12], in assay [13], in assay [14], in [15] and in assay [16] was inactive.

For `O=S(=O)(O)CCC(F)(F)C(F)(F)C(F)(F)C(F)(F)C(F)(F)C(F)(F)F`, the outcome in assay [11], in assay [12], in [13], in assay [14], in [15] and in assay [16] was inactive.

As for `COc1cc2c(c(OC)c1OC)-c1ccc(OC)c(=O)cc1[C@@H](NC(C)=O)CC2`, the AC50 in assay [1] is 17.2 nM (active); in [2], 12.4 nM (active); in assay [3] it was 35.4 nM (active); in [4] it was 29.7 nM (active); in assay [5], 30.2 nM (active); in assay [18] it was 9.66 nM (active). The AC50 in [19] is 9.31 nM (active); in [20] it was 26.2 nM (active); in assay [6], 440 nM (active); in assay [7], 42.7 nM (active). Further, the outcome in [17] was inactive.

On to `S=P(N1CC1)(N1CC1)N1CC1`, for which the outcome in assay [11], in assay [13], in assay [14], in [15] and in assay [16] was inactive. In assay [12], the AC50 was 2710 nM (active).

`O=C(Cl)C(F)(F)C(F)(F)C(F)(F)C(=O)Cl`: the result in [11], in assay [12], in assay [13], in assay [14], in assay [15] and in assay [16] was inactive.

Turning to `CCN(CC)C(=S)SSC(=S)N(CC)CC`, the AC50 in assay [17] is 8820 nM (active).

Consider `C[Si](C)(C)C(F)(F)C(F)(F)C(F)(F)F`, for which the outcome in [11], in [12], in assay [13], in [14], in assay [15] and in [16] was inactive.

Turning to `FC(F)=C(F)C(F)(F)C(F)(F)C(F)(F)C(F)(F)C(F)(F)C(F)(F)F`, the result in assay [11], in [12], in [13], in assay [14], in assay [15] and in [16] was inactive.
